The values that follow come from PubChem BioAssay AID1069 (NMMLSC, 2008).

The assay in a line: activators of LNCaP cell differentiation, retest, confirmation, side scatter shift, flow cytometry (AID 1069).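 Also: LNCaP human prostate cancer cells in low-serum medium with charcoal-stripped FBS; percent of cells with raised granularity gated so DMSO controls show 10%.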 As to conditions: 4 d, stronger effect = higher value. On the technique in general: In flow cytometry, cells or beads pass a laser one at a time.

Calls of active or inactive are those of the source.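 The calls were made as follows: active = high combined rank on largest and smallest cell-count-weighted shift across three tests, rank score above 45, floors 50 and 25 (some results past the limit were not filed as active); inactive = the rest.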

For the compound `COc1ccc(/C=N/c2nc3ccccc3n2C)cc1OC`, the side scatter shift runs as follows: (at 100 µM) 10% (inactive); (side scatter shift, at 10 µM) 6.6%.

In the case of `O=C(NCc1ccc(Cl)cc1)c1noc2c1CCCC2`, the side scatter shift is 8% (inactive) (at 100 µM) and 3.3% (side scatter shift, at 10 µM).

Turning to `Cc1nnc(NCc2n[nH]c(=O)c3ccccc23)c2ccccc12`, the side scatter shift (at 100 µM) was 46.8% (inactive) and the side scatter shift (side scatter shift, at 10 µM) was 6.5%.

Consider `COCCCN(C(=O)Nc1ccccc1)C(C)c1ccncc1` (configuration not stated), for which the side scatter shift (at 100 µM) is 9.2% (inactive) and the side scatter shift (side scatter shift, at 10 µM) turned out to be 2.8%.

On to `Nc1ccc(-n2ccnc2)cc1`, for which the side scatter shift (at 100 µM) is 37.6% (inactive) and the side scatter shift (side scatter shift, at 10 µM) was found to be 7.5%.

In the case of `COc1cc(C(=O)NCc2nnc(SCC(=O)NCc3ccccc3)o2)cc(OC)c1OC`, the side scatter shift runs as follows: (at 100 µM) 9.6% (inactive); (side scatter shift, at 10 µM) 7.7%.

Consider `O=C(NCCCN1CCN(c2ccccc2F)CC1)C1CCC(=O)N1C1CCCC1` (configuration not stated), for which the side scatter shift is 5% (inactive) (at 100 µM) and 2.35% (side scatter shift, at 10 µM).

As for `CC1(C)CC(=O)c2cc(OCC(=O)NCCCN3CCN(c4ccc(F)cc4)CC3)ccc2O1`, the side scatter shift is 5.9% (inactive) (at 100 µM) and 15.1% (side scatter shift, at 10 µM).

As for `CCOc1cccc2cc(-c3cn4cc(C)ccc4n3)c(=O)oc12`, the side scatter shift reads like this: (at 100 µM) 43.1% (active); (side scatter shift, at 10 µM) 2.1%.

`Cc1ccccc1OCc1nc(-c2ccc(NC(=O)c3ccc4c(c3)OCO4)cc2)no1`: the side scatter shift was 32.3% (inactive) (at 100 µM) and 4.6% (side scatter shift, at 10 µM).

Turning to `COc1ccc(CN2C(=O)C(O)(CC(=O)c3c(C)n[nH]c3C)c3ccccc32)cc1OC` (configuration not stated), the side scatter shift reads like this: (at 100 µM) 9.9% (inactive); (side scatter shift, at 10 µM) 6.45%.

With `Cc1ccc(CNc2nc3ccccc3n3nnnc23)cc1`, the side scatter shift by setting is: (at 100 µM) 33.1% (inactive); (side scatter shift, at 10 µM) 7%.

For the compound `CCOC(=O)C1=C(C)N=c2s/c(=C\c3ccncc3)c(=O)n2C1c1ccc2c(c1)OCO2` (configuration not stated), the side scatter shift is 47.1% (inactive) (at 100 µM) and 6.4% (side scatter shift, at 10 µM).

For the compound `Cc1onc(-c2ccccc2Cl)c1C(=O)N(C)C1CCCCC1`, the side scatter shift was 16% (inactive) (at 100 µM) and 5.1% (side scatter shift, at 10 µM).

As to `CCOC(=O)N1CCN(C(=O)C2CCCN(Cc3nc(-c4ccc(Cl)cc4)oc3C)C2)CC1` (configuration not stated), the side scatter shift was 20% (inactive) (at 100 µM) and 4.15% (side scatter shift, at 10 µM).

Turning to `CCc1ccc(-c2nc(CN3CCC(C(=O)N4CCN(c5ccccc5)CC4)CC3)c(C)o2)cc1`, the side scatter shift is 44.4% (inactive) (at 100 µM) and 19.8% (side scatter shift, at 10 µM).

Turning to `O=C(Cn1cnc2ccccc2c1=O)NCCC(=O)N1CCN(c2ccccc2)CC1`, the side scatter shift is 17.1% (inactive) (at 100 µM) and 4% (side scatter shift, at 10 µM).

Consider `COc1ccc(-n2c(C)nc3c(cnn3-c3ccc(Cl)cc3)c2=O)cc1`, for which the side scatter shift is, setting by setting: (at 100 µM) 4.4% (inactive); (side scatter shift, at 10 µM) 5.6%.

On to `Cc1ccc(C)c2[nH]c(=O)c(CN(CCN3CCCC3)C(=O)Nc3cccc(Cl)c3)cc12`, for which the side scatter shift is, setting by setting: (at 100 µM) 20% (inactive); (side scatter shift, at 10 µM) 49.6%.

With `O=S1(=O)C=C(Sc2nc3ccccc3s2)c2ccccc21`, the side scatter shift is, setting by setting: (at 100 µM) 7.7% (inactive); (side scatter shift, at 10 µM) 17.9%.

As to `Cc1ccc(NC(=O)CCNS(=O)(=O)c2ccc3c(c2)oc(=O)n3C)c(C)c1`, the side scatter shift reads like this: (at 100 µM) 1.7% (inactive); (side scatter shift, at 10 µM) 5.85%.

With `Cc1oc(-c2ccc(Cl)cc2)nc1CN1CCCC(C(=O)NCc2ccccn2)C1` (configuration not stated), the side scatter shift runs as follows: (at 100 µM) 26.5% (inactive); (side scatter shift, at 10 µM) 6.45%.

`Cc1cc(NC(=O)CSc2nnc(Cn3c(=O)sc4ccccc43)n2-c2ccccc2C)no1`: the side scatter shift runs as follows: (at 100 µM) 26.5% (inactive); (side scatter shift, at 10 µM) 8.25%.

Regarding `CCN1CCN(CCNC(=O)C2CCN(Cc3nc(-c4ccc(Cl)cc4)oc3C)CC2)CC1`, the side scatter shift by setting is: (at 100 µM) 44.7% (active); (side scatter shift, at 10 µM) 28.8%.

For `Cc1cc(C)nc(N2CCC(C(=O)Nc3ccc(Oc4ccccc4)cc3)CC2)n1`, the side scatter shift by setting is: (at 100 µM) 44.1% (inactive); (side scatter shift, at 10 µM) 3.05%.

As to `c1ccc(OCCCn2nnc(-c3cccnc3)n2)cc1`, the side scatter shift is 15.4% (inactive) (at 100 µM) and 3.1% (side scatter shift, at 10 µM).

Consider `Cc1cc(=O)n2nc(N3CCCC(C(=O)NCc4ccco4)C3)sc2n1` (configuration not stated), for which the side scatter shift reads like this: (at 100 µM) 7.4% (inactive); (side scatter shift, at 10 µM) 4.75%.

For `O=C(CCn1c(=O)oc2ccccc21)NCCCN1CCN(c2ccc(F)cc2)CC1`, the side scatter shift is, setting by setting: (at 100 µM) 25.4% (inactive); (side scatter shift, at 10 µM) 4.25%.

Regarding `Cc1ccc2c(c1)c1c(n2CC(O)CNC(CO)(CO)CO)CCCC1` (configuration not stated), the side scatter shift is 34.3% (inactive) (at 100 µM) and 12.4% (side scatter shift, at 10 µM).

Consider `Cn1c(=O)cc(OCC(=O)NCCCN2CCN(c3cccc(Cl)c3)CC2)c2ccccc21`, for which the side scatter shift (at 100 µM) was 20% (inactive) and the side scatter shift (side scatter shift, at 10 µM) amounted to 8.2%.

In the case of `Cc1oc(-c2ccc(Cl)cc2)nc1CN1CCC(C(=O)NCCCN2CCCC2=O)CC1`, the side scatter shift was 11.8% (inactive) (at 100 µM) and 1.8% (side scatter shift, at 10 µM).

For the compound `O=C(O)C1CCCCC1C(=O)Nc1cnn(Cc2ccccc2)c1` (configuration not stated), the side scatter shift by setting is: (at 100 µM) 19% (inactive); (side scatter shift, at 10 µM) 5.15%.

Consider `O=S(=O)(Nc1cccc2ncccc12)c1cccs1`, for which the side scatter shift (at 100 µM) is 14.3% (inactive) and the side scatter shift (side scatter shift, at 10 µM) was 5.95%.

For `CC(=O)Nc1cc(C(=O)N2CCOCC2)ccc1S(=O)(=O)c1ccc(C)cc1`, the side scatter shift is 11.4% (inactive) (at 100 µM) and 2.95% (side scatter shift, at 10 µM).

Turning to `Cn1c(=O)cc(OCC(=O)NCCCN2CCN(c3ccccc3F)CC2)c2ccccc21`, the side scatter shift runs as follows: (at 100 µM) 66.5% (active); (side scatter shift, at 10 µM) 4.5%.

For `COc1cc2nc(N3CCN(C(=O)C4COc5ccccc5O4)CC3)nc(N)c2cc1OC` (configuration not stated), the side scatter shift (at 100 µM) is 0% (active) and the side scatter shift (side scatter shift, at 10 µM) is 55.2%.

Take `Cc1oc(-c2cccc(Cl)c2)nc1CN1CCCC(C(=O)NCCCN2CCOCC2)C1` (configuration not stated): the side scatter shift by setting is: (at 100 µM) 27.3% (inactive); (side scatter shift, at 10 µM) 23.6%.

`Cn1c(C(=O)NCCC2=CCCCC2)cc2c(=O)n3ccccc3nc21`: the side scatter shift is 11.5% (inactive) (at 100 µM) and 5.75% (side scatter shift, at 10 µM).

Consider `CCn1c(=S)ccc2ccc(OC)cc21`, for which the side scatter shift runs as follows: (at 100 µM) 12.9% (inactive); (side scatter shift, at 10 µM) 1.95%.

Regarding `Cc1ccccc1-c1nc(CN2CCC(C(=O)NCc3cccnc3)CC2)c(C)o1`, the side scatter shift (at 100 µM) is 36.9% (inactive) and the side scatter shift (side scatter shift, at 10 µM) is 1.35%.

Turning to `CCOC(=O)N1CCC(NC(=O)c2cc3c(-c4ccc(OC)c(OC)c4)nn(C)c3s2)CC1`, the side scatter shift was 16.6% (inactive) (at 100 µM) and 3.9% (side scatter shift, at 10 µM).
